Data reported in the supplement of paper PMC8728848.
The entries come from a sample that favours the strongest signals as a whole.

Columns and labels:
Assay in all cases: glycan array binding signal (z-score within array); higher = stronger binding
Settings in all cases: glycan notation: IUPAC condensed, linker removed
[1] = molecular target: Fuc(a1-2)Gal(b1-3)GlcNAc(b1-2)Man(a1-3)[Fuc(a1-2)Gal(b1-3)GlcNAc(b1-2)Man(a1-6)]Man(b1-4)GlcNAc(b1-4)[Fuc(a1-6)]GlcNAc
How it was run: (§1)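 From the Consortium for Functional Glycomics database, 3228 arrays were curated, keeping only those whose protein sequence was available. Binding is given as a within-array Z-score averaged across arrays sharing a protein sequence and across linkers. Negative Z-scores can be read as non-binding.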

[2] = molecular target: Fuc(a1-2)Gal(b1-3)[Fuc(a1-4)]GlcNAc
How it was run: as §1

[3] = molecular target: Fuc(a1-2)Gal(b1-3)[Fuc(a1-4)]GlcNAc(b1-2)Man(a1-3)[Fuc(a1-2)Gal(b1-3)[Fuc(a1-4)]GlcNAc(b1-2)Man(a1-6)]Man(b1-4)GlcNAc(b1-4)GlcNAc
How it was run: as §1

[4] = molecular target: Fuc(a1-2)Gal(b1-3)[Fuc(a1-4)]GlcNAc(b1-2)Man(a1-6)[Fuc(a1-2)Gal(b1-3)[Fuc(a1-4)]GlcNAc(b1-2)Man(a1-3)]Man(b1-4)GlcNAc(b1-4)[Fuc(a1-6)]GlcNAc
How it was run: as §1

[5] = molecular target: Fuc(a1-2)Gal(b1-4)[Fuc(a1-3)]GlcNAc(b1-2)Man(a1-6)[Fuc(a1-2)Gal(b1-4)[Fuc(a1-3)]GlcNAc(b1-2)Man(a1-3)]Man(b1-4)GlcNAc(b1-4)[Fuc(a1-6)]GlcNAc
How it was run: as §1

[6] = molecular target: Fuc(a1-2)Gal(b1-4)[Fuc(a1-3)]GlcNAc(b1-3)Gal(b1-4)[Fuc(a1-3)]GlcNAc(b1-3)Gal(b1-4)[Fuc(a1-3)]GlcNAc
How it was run: as §1

[7] = molecular target: Fuc(a1-2)Gal(b1-4)[Fuc(a1-3)]GlcNAc(b1-3)GalNAc
How it was run: as §1

Fuc(a1-2)[Gal(a1-3)]Gal = molecular target: Fuc(a1-2)[Gal(a1-3)]Gal
How it was run: as §1

[8] = molecular target: Fuc(a1-2)[Gal(a1-3)]Gal(b1-4)GlcNAc(b1-2)Man(a1-3)[Fuc(a1-2)[Gal(a1-3)]Gal(b1-4)GlcNAc(b1-2)Man(a1-6)]Man(b1-4)GlcNAc(b1-4)GlcNAc
How it was run: as §1

[9] = molecular target: Fuc(a1-2)[GalNAc(a1-4)]Gal(b1-4)GlcNAc
How it was run: as §1

[10] = molecular target: Fuc(a1-3)[Gal(b1-4)]GlcNAc(b1-2)Man(a1-3)[Fuc(a1-3)[Gal(b1-4)]GlcNAc(b1-2)Man(a1-6)]Man(b1-4)GlcNAc(b1-4)[Fuc(a1-6)]GlcNAc
How it was run: as §1

[11] = molecular target: Fuc(a1-3)[Gal(b1-4)]GlcNAc(b1-3)GalNAc
How it was run: as §1

[12] = molecular target: Fuc(a1-3)[Gal3S(b1-4)]GlcNAc
How it was run: as §1

[13] = molecular target: Gal(a1-3)Gal(b1-4)[Fuc(a1-3)]GlcNAc(b1-2)Man(a1-3)[Gal(a1-3)Gal(b1-4)[Fuc(a1-3)]GlcNAc(b1-2)Man(a1-6)]Man(b1-4)GlcNAc(b1-4)GlcNAc
How it was run: as §1

Gal(b1-2)Gal = molecular target: Gal(b1-2)Gal
How it was run: as §1

[14] = molecular target: Gal(b1-3)GalNAc(b1-3)Gal(a1-4)Gal(b1-4)Glc
How it was run: as §1

[15] = molecular target: Gal(b1-3)[Fuc(a1-4)]GlcNAc(b1-3)Gal(b1-3)[Fuc(a1-4)]GlcNAc
How it was run: as §1

[16] = molecular target: Gal(b1-4)GlcNAc(b1-2)Man(a1-3)[Gal(b1-4)GlcNAc(b1-2)Man(a1-6)]Man(b1-4)GlcNAc(b1-4)GlcNAc
How it was run: as §1

[17] = molecular target: Gal(b1-4)GlcNAc(b1-2)Man(a1-3)[GlcNAc(b1-2)Man(a1-6)]Man(b1-4)GlcNAc(b1-4)GlcNAc
How it was run: as §1

[18] = molecular target: Gal(b1-4)GlcNAc(b1-2)Man(a1-3)[Man(a1-6)]Man(b1-4)GlcNAc(b1-4)GlcNAc
How it was run: as §1

Gal3S6S(b1-4)GlcNAc = molecular target: Gal3S6S(b1-4)GlcNAc
How it was run: as §1

Gal6P(b1-4)GlcNAc = molecular target: Gal6P(b1-4)GlcNAc
How it was run: as §1

GalNAc(a1-3)Gal = molecular target: GalNAc(a1-3)Gal
How it was run: as §1

GalNAc(b1-3)Gal = molecular target: GalNAc(b1-3)Gal
How it was run: as §1

GalNAc(b1-4)Gal(b1-4)Glc = molecular target: GalNAc(b1-4)Gal(b1-4)Glc
How it was run: as §1

[19] = molecular target: Glc(a1-4)Glc(a1-4)Glc(a1-4)Glc
How it was run: as §1

[20] = molecular target: GlcNAc(a1-4)Gal(b1-4)GalNAc
How it was run: as §1

GlcNAc(b1-3)Gal = molecular target: GlcNAc(b1-3)Gal
How it was run: as §1

[21] = molecular target: GlcNAc(b1-3)[GlcNAc(b1-4)][GlcNAc(b1-6)]GlcNAc
How it was run: as §1

Kdn(a2-6)Gal(b1-4)GlcNAc = molecular target: Kdn(a2-6)Gal(b1-4)GlcNAc
How it was run: as §1

B1: Strep tagII-anxA1 (Homo sapiens), P04083 (protein)
chain: MAMVSEFLKQAWFIENEEQEYVQTVKSSKGGPGSAVSPYPTFNPSSDVAALHKAIMVKGVDEATIIDILTKRNNAQRQQIKAAYLQETGKPLDETLKKALTGHLEEVVLALLKTPAQFDADELRAAMKGLGTDEDTLIEILASRTNKEIRDINRVYREELKRDLAKDITSDTSGDFRNALLSLAKGDRSEDFGVNEDLADSDARALYEAGERRKGTDVNVFNTILTTRSYPQLRRVFQKYTKYSKHDMNKVLDLELKGDIEKCLTAIVKCATSKPAFFAEKLHQAMKGVGTRHKALIRIMVSRSEIDMNDIKAFYQKMYGISLCQAILDETKGDYEKILVALCGGN
glycan array binding signal (z-score) [1]: 0.314
glycan array binding signal (z-score) [2]: 5.05
glycan array binding signal (z-score) [3]: 10.7
glycan array binding signal (z-score) [4]: 3.12
glycan array binding signal (z-score) [5]: 3.12
glycan array binding signal (z-score) [6]: 0.054
glycan array binding signal (z-score) [7]: -0.317
glycan array binding signal (z-score) (Fuc(a1-2)[Gal(a1-3)]Gal): -0.612
glycan array binding signal (z-score) [8]: 1.69
glycan array binding signal (z-score) [9]: -0.304
glycan array binding signal (z-score) [10]: 2.81
glycan array binding signal (z-score) [11]: -0.209
glycan array binding signal (z-score) [12]: 0.479
glycan array binding signal (z-score) [13]: 3.62
glycan array binding signal (z-score) (Gal(b1-2)Gal): -0.402
glycan array binding signal (z-score) [14]: -0.44
glycan array binding signal (z-score) [15]: -0.366
glycan array binding signal (z-score) [16]: -0.682
glycan array binding signal (z-score) [17]: -0.567
glycan array binding signal (z-score) [18]: 1.08
glycan array binding signal (z-score) (Gal3S6S(b1-4)GlcNAc): 0.386
glycan array binding signal (z-score) (Gal6P(b1-4)GlcNAc): -0.017
glycan array binding signal (z-score) (GalNAc(a1-3)Gal): 0.67
glycan array binding signal (z-score) (GalNAc(b1-3)Gal): -0.664
glycan array binding signal (z-score) (GalNAc(b1-4)Gal(b1-4)Glc): 1.79
glycan array binding signal (z-score) [19]: 3.56
glycan array binding signal (z-score) [20]: 2.68
glycan array binding signal (z-score) (GlcNAc(b1-3)Gal): -0.607
glycan array binding signal (z-score) [21]: 2.8
glycan array binding signal (z-score) (Kdn(a2-6)Gal(b1-4)GlcNAc): -0.606
